From PubChem BioAssay (Tox21) come the findings set out here.

Inconclusive results are not listed. Entries that show only a call come without a potency. A number with no mark means an inactive call. Activity calls are given as the source filed them. Calls follow the shape of the dose curve; as a rule, active = well fitted activation curve with a large enough effect in the repeat runs; inconclusive = weak or mixed curves; inactive = flat fitted curve, though single readings scatter.
Also: nearly all actives have a fitted effect of over 45% in size.

The first assay can be described thus: A CellTox Green Cytotoxicity Assay to monitor cytotoxicity in HEK293 cells - 24 hour (AID 1224875). Particulars: CellTox Green fluorescence; series mostly up to 76.8 µM; activity change: at the top concentration. A digest of the protocol:
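Homogeneous no-lysis format: HEK293 cell suspension mixed with CellTox Green reagent, seeded, incubated 5 h at 37 C/5% CO2, then dosed by pintool with compound in DMSO.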
On to `CSc1ccc(Cl)cc1`, for which the “activity change” value was -6.8%.

In the case of `CN1C(=O)CC[C@H]1c1cccnc1`, the Potency entry is “inactive”. With `C=CC(=O)OCCC(=O)O`, the Potency entry was “inactive”. The same measure, in the same setting: under `CNC(=S)N(C)C` stands “inactive”. Same read-out and setting: in the case of `CCCOC(=O)c1ccccc1` it was “inactive”; in that of `Cc1ccc(S(=O)(=O)N=C=O)cc1`, “inactive”; in that of `Cc1ccc(C(C)C)c(O)c1`, “inactive”. Same read-out and setting: in the case of `CCNc1cccc(C)c1` it was “inactive”. In the case of `CCCCOC(=O)c1ccc(N)cc1`, the Potency result was “inactive”. With `CCCCCCC=O`, the Potency entry is “inactive”. Same read-out and setting: in the case of `CC(CCl)OP(=O)(OC(C)CCl)OC(C)CCl` (configuration not stated) it was “inactive”; in that of `CCCCCCCCCCCC(=O)OC`, “inactive”; in that of `COC(=O)c1cccnc1`, “inactive”. In the case of `C=CCc1ccc(OC)c(OC)c1`, the Potency entry was “inactive”. Turning to `CCCCCCCCCCCCCCCC(=O)OC(C)C`, the Potency result was “inactive”.

The next assay can be described thus: A CellTox Green Cytotoxicity Assay to monitor cytotoxicity in HepG2 cells - 16 hour (AID 1224876). Particulars: CellTox Green fluorescence; series mostly up to 76.8 µM; cytotoxicity increase: at the top concentration. A digest of the protocol:
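Fluorescent DNA-binding dye, 600 HepG2 cells/well, 5 h preincubation then compound in DMSO; same plates read at 0–40 h, 37 C.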
In the case of `CC1(C)NC(=O)NC1=O`, the result was inactive.

As for `CCCCCCCCCCN`, the outcome was inactive.

Consider `C[Si]1(C)O[Si](C)(C)O[Si](C)(C)O[Si](C)(C)O1`, for which the call was inactive.

For `O=C(O)/C=C/C(=O)O`, the “cytotoxicity increase” value is -2.59%. As to `CC(C)OC(=O)COc1ccc(Cl)cc1Cl`, the outcome was inactive. The same measure, in the same setting: in the case of `O=C(OCC1CCC2OC2C1)C1CCC2OC2C1` (configuration not stated) it was “inactive”; in that of `O=C1c2ccccc2CCc2ccccc21`, “inactive”; in that of `Nc1nc(N)nc(-c2ccccc2)n1`, “inactive”. Still for that read-out and setting: in the case of `C[C@]12CC[C@@H]3c4ccc(O)cc4CC[C@H]3[C@@H]1C[C@@H](O)[C@@H]2O` it was “inactive”. The same measure, in the same setting: in the case of `CCO[Si](CCC#N)(OCC)OCC` it was “inactive”. As to `O=C1CCCC1`, the outcome was inactive. On the same count and under the same terms, under `O=C(O)c1ccc(S(=O)(=O)N(Cl)Cl)cc1` stands “inactive”; under `CCCCCCCCCCCCCCCCO`, “inactive”. As for `CC(C)CC(=O)CC(C)CC(C)C` (configuration not stated), the “cytotoxicity increase” value was -13%. On to `C=C(C)CNCC`, for which the outcome was inactive. On the same count and under the same terms, under `CNC(=O)Oc1ccc2c(c1)[C@]1(C)CCN(C)[C@@H]1N2C` stands “inactive”. Still for that read-out and setting: under `C=Cc1ccc(C)cc1` stands “inactive”; under `O=c1[nH]cnc2[nH]ncc12`, “inactive”; under `CCOCC(=O)O`, “inactive”. In the case of `COc1ccccc1OCC(O)CO` (configuration not stated), the call was inactive. Regarding `CCCCCCCC=O`, the result was inactive. For `CC(=O)Oc1ccc(C)cc1`, the outcome was inactive. As to `CSc1ccc(Cl)cc1`, the “cytotoxicity increase” value was 12.4%. In the case of `CN1C(=O)CC[C@H]1c1cccnc1`, the call was inactive. On the same count and under the same terms, in the case of `C=CC(=O)OCCC(=O)O` it was “inactive”. Take `CNC(=S)N(C)C`: the compound was called inactive. Same read-out and setting: under `CCCOC(=O)c1ccccc1` stands “inactive”.

In the case of `Cc1ccc(S(=O)(=O)N=C=O)cc1`, the compound was called inactive. The same measure, in the same setting: under `Cc1ccc(C(C)C)c(O)c1` stands “inactive”. The same measure, in the same setting: in the case of `CCNc1cccc(C)c1` it was “inactive”. Regarding `CCCCOC(=O)c1ccc(N)cc1`, the “cytotoxicity increase” value is 4.13%. Take `CCCCCCC=O`: the outcome was inactive. Still for that read-out and setting: in the case of `CC(CCl)OP(=O)(OC(C)CCl)OC(C)CCl` (configuration not stated) it was “inactive”; in that of `CCCCCCCCCCCC(=O)OC`, “inactive”.

Consider `COC(=O)c1cccnc1`, for which the compound was classed as inactive. Still for that read-out and setting: under `C=CCc1ccc(OC)c(OC)c1` stands “inactive”.

Turning to `CCCCCCCCCCCCCCCC(=O)OC(C)C`, the compound was called inactive.
